From PubChem
This is a sample that favours compounds with a hit; in the whole collection about 21% have one here.
RORg inh = blocks mouse ROR gamma transcriptional activity | Drosophila S2 Gal4-RORgamma UAS-luciferase reporter, 20 h | P51450 | Potency, µM (series often up to 53.6 µM), without a hit: at the highest dose activity change, negative = inhibition, hits mostly inhibitors | 310,000 compounds, 5.4% hits; also: potency is read from the fitted curve at half-maximal effect; nearly all actives have a fitted effect of over 60% in size
Target sequence (P51450 whole entry, looked up, the tested form may be a part): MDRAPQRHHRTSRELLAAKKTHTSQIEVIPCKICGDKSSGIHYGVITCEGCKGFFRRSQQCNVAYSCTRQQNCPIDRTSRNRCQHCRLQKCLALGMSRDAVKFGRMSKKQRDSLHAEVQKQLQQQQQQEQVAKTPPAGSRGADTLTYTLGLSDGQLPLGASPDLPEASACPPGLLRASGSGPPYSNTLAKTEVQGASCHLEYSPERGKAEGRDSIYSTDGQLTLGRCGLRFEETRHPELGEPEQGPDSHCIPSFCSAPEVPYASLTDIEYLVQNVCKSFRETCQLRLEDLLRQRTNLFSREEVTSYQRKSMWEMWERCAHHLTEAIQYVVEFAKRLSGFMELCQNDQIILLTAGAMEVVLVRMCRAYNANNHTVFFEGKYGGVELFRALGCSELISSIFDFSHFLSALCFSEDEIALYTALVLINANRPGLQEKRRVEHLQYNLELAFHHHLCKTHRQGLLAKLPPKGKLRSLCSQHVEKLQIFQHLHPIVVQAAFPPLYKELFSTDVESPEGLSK
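Stable Schneider cell line, Gal4 DNA-binding domain fused to ROR gamma, UAS-luciferase. Cmpd 1 hr RT → CuSO4 700 uM final → 20 hr RT → luciferase reagent 10 min → luminescence.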
IL1B secr inh = blocks inflammasome-driven IL-1 beta release. THP-1 LPS/ATP IL-1B secretion, AlphaLISA, 16 h; active compounds read low. activity change, % at 57.5 µM. 360,000 compounds, 4.7% hits. AID 743279; in the data active = activity change below about -50%; inconclusive = mostly about -30% to -49%
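Secreted IL-1B measured by AlphaLISA bead assay after 16 h compound exposure of THP-1 cells; compounds (final up to 57.5 uM) added 1 h before LPS (250 ng/mL) and ATP (1.25 mM) stimulation; lower signal means less secretion.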
VP16 counter = inhibits Gal4-VP16 luciferase reporter, ROR gamma counter-screen. Drosophila S2 Gal4-VP16 UAS-luciferase, luminescence, 20 h. Potency, µM (series often up to 53.6 µM), for inactives: at the top dose activity, negative = inhibition, actives largely listed as inhibitors. 310,000 compounds, 3.5% hits;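 also: Gal4-VP16 expression switched on by copper sulfate through the metallothionein promoter; potency is read from the fitted curve at half-maximal effect; nearly all actives have a fitted effect of over 50% in size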
DT40 TDP1 CPT = DT40-hTDP1 cell growth loss with CPT | chicken DT40 Tdp1-/-;hTDP1 cells + 20 nM CPT, ATP luminescence, 48 h | Potency, µM (top dose mostly 46.2 µM), for the others: top-dose activity change, negative = growth inhibition, usual class: inhibitors | 420,000 compounds, 12% hits | AID 686979; also: potency is read from the fitted curve at half-maximal effect; nearly all actives have a fitted effect of over 55% in size
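Chicken DT40 Tdp1-/- cells complemented with human TDP1, 400 cells/well, exposed to compounds plus 20 nM camptothecin for at least 48 h at 37 C; viability read as ATP content by CellTiter-Glo luminescence.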
ELG1 DNA repair = ELG1-dependent DNA repair inhibition; HEK293T ELG1-luciferase reporter, luminescence, 16 h; DNA damage induced by 5-fluorouridine; Potency, µM (highest dose often 46.1 µM), for inactives: at the top dose activity change, negative = inhibition, usual class: inhibitors; 330,000 compounds, 2.3% hits; AID 504467; also: potency is read from the fitted curve at half-maximal effect; nearly all actives have a fitted effect of over 55% in size
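Luminescence from the luciferase reporter, measured 30 min after ONE-Glo reagent at room temperature, was the read-out. Beforehand, 2,000 cells per well were exposed for 16 hr at 37 °C to 5-fluorouridine together with compound or vehicle.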
DT40 TDP1 no CPT = qHTS for Inhibitors of human tyrosyl-DNA phosphodiesterase 1 (TDP1): qHTS in cells in absence of CPT; 420,000 compounds, 15% hits; Potency, µM (highest dose often 46.2 µM), for inactives: top-dose activity change, negative = growth inhibition, hits mostly inhibitors; DT40 Tdp1-/- hTDP1 cells, no CPT, ATP luminescence, 48 h; also: potency is read from the fitted curve at half-maximal effect; nearly all actives have a fitted effect of over 55% in size
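A cellular qHTS used chicken DT40 cells lacking endogenous Tdp1 but carrying stably transfected human TDP1. Compounds were applied without camptothecin, and cell growth kinetics were judged by ATP-dependent luminescence after ≥48 hr.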
ELG1 FLuc counter = luciferase inhibition in cell-free luciferin readout for ELG1 hits. shares compounds with ELG1 DNA repair. cell-free firefly luciferase luminescence counter-screen, ViewLux. Potency, µM (series often up to 46.1 µM), inactives show at the top dose activity change, negative = inhibition, actives largely listed as inhibitors. 350 compounds, 3% hits. AID 624247; also: potency is read from the fitted curve at half-maximal effect
ELG1 Luc conf = human ELG1 repair inhibition, luciferase-tagged ELG1 confirmation; shares compounds with ELG1 DNA repair; HEK293T ELG1-luciferase levels, luminescence; cells co-treated with 5-fluorouridine; Potency, µM (top dose mostly 46.1 µM), for the others: at the highest dose activity change, negative = inhibition, usual class: inhibitors; 670 compounds, 68% hits; AID 624248; also: potency is read from the fitted curve at half-maximal effect; nearly all actives have a fitted effect of over 55% in size
ELG1 MMS Luc = inhibits ELG1-dependent repair under MMS stimulation in HEK293T cells; AID 624249; HEK293T luciferase-tagged ELG1 level, MMS stimulated; Potency, µM (top dose mostly 46.1 µM), inactives show top-dose activity change, negative = inhibition, usual class: inhibitors; 670 compounds, 53% hits; shares compounds with ELG1 DNA repair; also: potency is read from the fitted curve at half-maximal effect; nearly all actives have a fitted effect of over 60% in size
ELG1 5-FU = confirmation of ELG1 repair inhibitors: viability with 5FU; Potency, µM (series often up to 46.1 µM), inactives show at the highest dose activity change, negative = viability loss, hits mostly cytotoxic; 670 tested, under 10 active; cell viability with 5-FU, ELG1-dependent repair; shares compounds with ELG1 DNA repair; AID 624250;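 also: ELG1-luc HEK293T cells cotreated with 5-fluorouridine at 10 µM final; potency is read from the fitted curve at half-maximal effect; viability measured 16 h after compound addition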
ELG1 MMS viab = confirmation of ELG1 repair inhibitors: viability with MMS; Cell viability with MMS, ELG1-dependent DNA repair; Potency, µM (top dose mostly 46.1 µM), for the others: top-dose activity change, negative = viability loss, actives largely listed as cytotoxic; shares compounds with ELG1 DNA repair; 670 compounds, 33% hits;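 also: ELG1-luc HEK293T cells co-treated with 10 µM MMS; potency is read from the fitted curve at half-maximal effect; viability read 16 h after compound addition; nearly all actives have a fitted effect of over 60% in size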
Cell viab unstim = unstimulated viability counter-screen for ELG1 repair hits | 900 compounds, 8% hits | Potency, µM (doses to about 45.9 µM), inactives show at the highest dose activity change, negative = loss of viability, actives largely listed as cytotoxic | cell viability counter-screen, unstimulated, luminescence | shares compounds with ELG1 DNA repair | AID 624252;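 also: potency is read from the fitted curve at half-maximal effect; compound exposure lasted 16 hours before reading; nearly all actives have a fitted effect of over 55% in size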
FLuc enzyme = firefly luciferase inhibition counter-screen. 350 compounds, 10% hits. purified firefly luciferase, luminescence counter-screen. shares compounds with ELG1 DNA repair. AID 624253. Potency, µM (titrated, usually from 57.5 µM), inactives show at the top dose activity, negative = inhibition, hits mostly inhibitors; also: potency is read from the fitted curve at half-maximal effect
* marks the source's active call; other numbers are inactive results; [ ] = remark or other dose. Unless noted, calls follow the shape of the dose curve; as a rule, active = well fitted curve in the direction sought with a large enough effect; inconclusive = small, poorly fitted or top-dose-only effect, or another doubt; inactive = no such curve, though single readings can be large; an effect the other way counts as inactive or inconclusive. % is scaled to controls: 0 for no effect and ±100 for the full control effect.

Results for Cc1cccc(C(=O)O[C@H]2[C@H](Cc3ccccc3)NS(=O)(=O)[C@H]3CC4C=C[C@]23O4)c1 ?
IL1B secr inh: -24; DT40 TDP1 CPT: inconclusive; ELG1 DNA repair: 25%; DT40 TDP1 no CPT: inconclusive

What do the screens show for `COc1cc(-c2cc(C(F)(F)F)n3ncc(C(=O)O)c3n2)cc(OC)c1OC`?
RORg inh: -3%; IL1B secr inh: 3; VP16 counter: 2%; DT40 TDP1 CPT: 3%; ELG1 DNA repair: 4.1µM*; DT40 TDP1 no CPT: -5%; ELG1 Luc conf: 7.1µM*; ELG1 MMS Luc: 10%; ELG1 5-FU: inconclusive; ELG1 MMS viab: inconclusive; Cell viab unstim: 12%

Results for COc1ccc(OC)c(NC(=O)C2COc3ccccc3O2)c1 (configuration not stated) ?
RORg inh: 18%; IL1B secr inh: -11; VP16 counter: 3%; DT40 TDP1 CPT: -21%; ELG1 DNA repair: 15%; DT40 TDP1 no CPT: -20%

How did COc1ccc([C@H]2Cc3cc(O)cc(O)c3C(=O)O2)cc1O do in these assays?
IL1B secr inh: 38; DT40 TDP1 CPT: 0%; ELG1 DNA repair: inconclusive; DT40 TDP1 no CPT: -22%; Cell viab unstim: 9%

Results for COc1ccc(NC(=O)C2CCN(c3nc(C)nc4c3CCC4)CC2)cc1 ?
RORg inh: inconclusive; IL1B secr inh: inconclusive; VP16 counter: inconclusive; DT40 TDP1 CPT: 12µM*; ELG1 DNA repair: 0.73µM*; DT40 TDP1 no CPT: 16µM*; ELG1 FLuc counter: -13%; ELG1 Luc conf: inconclusive; ELG1 MMS Luc: 5µM*; ELG1 5-FU: -6%; ELG1 MMS viab: 5µM*; Cell viab unstim: inconclusive; FLuc enzyme: 25%
